Among the data in PubChem BioAssay (EPA / NIEHS) are outcome values, retold here.

The structures appear in SMILES notation. Inconclusive results are not listed. The source made the active and inactive calls. The calls were made as follows: active = hit-call score of the fitted dose curve at least 0.9, where 1 is the maximum; inconclusive = response in the unintended direction; inactive = score below 0.9.

A short description of the test: ATG_Hpa5_TRANS: Attagene TRANS-FACTORIAL HepG2 Assay for human GAL4-Hpa5 Hepatocyte Transcription Factor Basal Promoter (AID 2282975).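 Also: hits are increases in reporter mRNA over DMSO baseline.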 To be noted: HepG2 Attagene GAL4-Hpa5 transcription reporter. The protocol:
ATG_TRANS is a cell-based, multiplexed-readout assay that uses HepG2, a human liver cell line, with measurements taken at 24 hours after chemical dosing in a 24-well plate.ATG_Hpa5_TRANS is one of 30 assay component(s) measured or calculated from the ATG_TRANS assay. It is designed to make measurements of mRNA induction, a form of inducible reporter, as detected with fluorescence intensity signals by Reverse transcription polymerase chain reaction (RT-PCR) and Capillary electrophoresis technology.Data from the assay component ATG_Hpa5_TRANS was analyzed into 1 assay endpoint. This assay endpoint, ATG_Hpa5_TRANS, was analyzed in the positive analysis fitting direction relative to DMSO as the negative control and baseline of activity. Using a type of inducible reporter, measures of mRNA for gain-of-signal activity can be used to understand the background control at the transcription factor-level as they relate to the gene . Furthermore, this assay endpoint can be referred to as a secondary readout, because this assay has produced multiple assay endpoints where this one serves a background control function. To generalize the intended target to other relatable targets, this assay endpoint is annotated to the background measurement intended target family, where the subfamily is internal marker.
Human liver HepG2 cells are transiently transfected with multiple reporter transcription units (MRTUs) in 6-well plates using FuGene 6 reagent (Roche; 3 ml FuGene/1 mg DNA). The MRTU constructs are regulated by a cis-regulating element (promoter). […] A major difference between the CIS and TRANS system is that in CIS activities of endogenous TFs are measured, whereas the TRANS assay evaluates changes in activities of exogenous, chimeric NR-Gal4 proteins. […] At the end of 24 hour incubation, total RNA was isolated using TriZol reagent (Invitrogen). The isolated RNA is then reverse-transcribed using oligo(dT) primer and Mo-MLV reverse transcriptase (Invitrogen) with DNAse I (Ambion) treatment for 30 min. The one-tenth of the produced cDNA was amplified by PCR using Taq DNA polymerase (Invitrogen) and two reporter sequence-specific primers. The PCR products were fluorescently labeled by primer extension with 6-arboxyfluorescein (6-FAM) 5'-labeled reporter sequence-specific primer (2 min at 95 C, 20 s at 68 C and 10 min at 72 C) and these products were digested with 5U of HpaI (New England Biolabs) for 2h at 37 C. The fragments were purified using Qiaquick PCR columns (Qiagen), analyzed on an ABI 3130xL genetic analyzer (Applied Biosystems) with peak positions identified by using a set of X-rhodamine (ROX)-labeled MapMarker1000 molecular weight standards (BioVentures). The raw capillary electrophoresis data was processed using Attagraph software (Attagene).
With `CCCN(CCC)c1c([N+](=O)[O-])cc(S(N)(=O)=O)cc1[N+](=O)[O-]`, the compound was called inactive. To `CCOC(=O)C(Cl)Cc1cc(-n2nc(C)n(C(F)F)c2=O)c(F)cc1Cl` (stereo not drawn) belongs “inactive”; to `CCCC1COC(Cn2cncn2)(c2ccc(Cl)cc2Cl)O1` (stereo not drawn), “inactive”; to `COP(N)(=O)SC` (stereo not drawn), “inactive”. To `Cc1c(F)c(F)c(COC(=O)C2C(/C=C(\Cl)C(F)(F)F)C2(C)C)c(F)c1F` (stereo not drawn) belongs “inactive”; to `COc1nc(C)nc(NC(=O)NS(=O)(=O)c2ccccc2CCC(F)(F)F)n1`, “inactive”. To `CC1COC(Cn2cncn2)(c2ccc(Oc3ccc(Cl)cc3)cc2Cl)O1` (stereo not drawn) belongs “inactive”; to `COC(=O)N(OC)c1ccccc1COc1ccn(-c2ccc(Cl)cc2)n1`, “inactive”. Consider `COC(=O)C(C)Oc1ccc(Oc2ccc(Cl)cc2Cl)cc1` (stereo not drawn), for which the compound was called inactive.

As for `COP(=S)(OC)Oc1nc(Cl)c(Cl)cc1Cl`, the result was inactive. Next, `CO/C=C(/C(=O)OC)c1ccccc1Oc1cc(Oc2ccccc2C#N)ncn1`: “inactive”; `CC(C)Oc1cc(-n2nc(C(C)(C)C)oc2=O)c(Cl)cc1Cl`: “inactive”. Next, `CCCCNC(=O)OCC#CI`: “inactive”. To `Cc1cc(Cl)ccc1OCC(=O)O` belongs “inactive”; to `C=CCC1=C(C)[C@@H](OC(=O)[C@@H]2[C@@H](C=C(C)C)C2(C)C)CC1=O`, “inactive”. For the compound `OC(c1ccc(Cl)cc1)(c1cncnc1)c1ccccc1Cl` (stereo not drawn), the compound was called inactive. As to `N#CC(CCc1ccc(Cl)cc1)(Cn1cncn1)c1ccccc1` (stereo not drawn), the outcome was inactive. Turning to `CCc1nn(C)c(C(=O)NCc2ccc(C(C)(C)C)cc2)c1Cl`, the compound was called inactive. To `CC(Oc1ccc(Cl)cc1Cl)C(=O)O` (stereo not drawn) belongs “inactive”; to `O=C(O)c1nc(Cl)ccc1Cl`, “inactive”; to `O=C(Nc1ccccc1)Nc1ccnc(Cl)c1`, “inactive”. Next, `C#CCOS(=O)OC1CCCCC1Oc1ccc(C(C)(C)C)cc1` (stereo not drawn): “inactive”; `Fc1ccc(Oc2ccnc3cc(Cl)cc(Cl)c23)cc1`: “inactive”. Take `CC(C)C1(C)N=C(c2nc3ccccc3cc2C(=O)O)NC1=O` (stereo not drawn): the compound was classed as inactive. Next, `CCNc1nc(Cl)nc(NCC)n1`: “inactive”; `COc1ccc(C(c2ccc(OC)cc2)C(Cl)(Cl)Cl)cc1`: “inactive”.

Regarding `C=CC1(C)OC(=O)N(c2cc(Cl)cc(Cl)c2)C1=O` (stereo not drawn), the outcome was inactive. Next, `CCOc1cc(Oc2ccc(C(F)(F)F)cc2Cl)ccc1[N+](=O)[O-]`: “inactive”. To `CCOP(=S)(OCC)SCn1c(=O)oc2cc(Cl)ccc21` belongs “inactive”. Next, `CCCCC(CC)COC(=O)c1ccccc1C(=O)OCC(CC)CCCC` (stereo not drawn): “inactive”; `CNC(=O)ON=CC(C)(C)SC`: “inactive”. As for `COc1nc(NC(C)C)nc(NC(C)C)n1`, the outcome was inactive. In the case of `Cc1ccc(-c2c(Cl)nc(C#N)n2S(=O)(=O)N(C)C)cc1`, the result was inactive.
